# TSHR antagonist – Antagonists of the Thyroid Stimulating Hormone Receptor: HTS campaign | Thyrotropin receptor (Homo sapiens), P16473 | TSHR-expressing cells, TSH-stimulated cAMP HTRF, 2 h; hits give low values | activity change, negative = inhibition, % at 11.5 µM | 0.2% of 330,000 active;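 active means activity change below a set negative limit, meaning inhibition stronger than a set level, cut at about -70% in these data; inconclusive means activity change between two set negative limits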
#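 TSHR-expressing cells, 200/well, pre-treated with compound, then stimulated with EC80 TSH (4nM final) for 2 hours at 37 deg C. cAMP measured by competitive HTRF: anti-cAMP cryptate antibody in lysis buffer plus cAMP-d2, read after 30 minutes at room temperature.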
# RORgamma inh – qHTS for inhibitors of ROR gamma transcriptional activity; Nuclear receptor ROR-gamma (Mus musculus), P51450; Drosophila S2 Gal4-RORgamma UAS-luciferase reporter, 20 h; Potency, µM (titrated, usually from 53.6 µM), for the others: top-dose activity change, negative = inhibition, actives largely listed as inhibitors; 5.4% of 310,000 active; further: potency means the concentration at half of the fitted maximal effect; nearly all actives have a fitted effect of over 60% in size
# Target sequence (P51450 whole entry, looked up, the tested form may be a part): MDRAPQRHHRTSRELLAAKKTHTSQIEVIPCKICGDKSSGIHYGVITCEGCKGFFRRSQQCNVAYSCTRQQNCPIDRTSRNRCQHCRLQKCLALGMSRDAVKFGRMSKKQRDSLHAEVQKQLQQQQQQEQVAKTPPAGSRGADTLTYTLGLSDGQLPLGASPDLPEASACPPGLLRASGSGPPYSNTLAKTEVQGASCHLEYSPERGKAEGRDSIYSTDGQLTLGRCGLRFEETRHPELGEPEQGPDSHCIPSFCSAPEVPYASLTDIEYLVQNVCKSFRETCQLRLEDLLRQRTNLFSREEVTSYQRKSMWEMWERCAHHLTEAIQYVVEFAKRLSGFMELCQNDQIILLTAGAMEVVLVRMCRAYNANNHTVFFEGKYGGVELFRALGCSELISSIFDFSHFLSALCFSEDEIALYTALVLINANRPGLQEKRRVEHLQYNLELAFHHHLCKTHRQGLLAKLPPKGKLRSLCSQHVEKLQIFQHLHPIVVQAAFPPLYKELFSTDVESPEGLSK
#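 Compounds are pin-transferred onto Drosophila Schneider cells expressing a copper-inducible Gal4–ROR gamma transactivation domain fusion. After 1 hr, copper sulfate is added to 700 uM final; luciferase is read 20 hr later.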
# ELG1 DNA repair – qHTS screen for small molecules that inhibit ELG1-dependent DNA repair in human embryonic kidney (HEK293T) cells expressing luciferase-tagged ELG1; HEK293T ELG1-luciferase reporter, luminescence, 16 h; DNA damage induced by 5-fluorouridine; AID 504467, 2011; Potency, µM (highest dose often 46.1 µM), for the others: top-dose activity change, negative = inhibition, usual class: inhibitors; 2.3% of 330,000 active; further: potency means the concentration at half of the fitted maximal effect; nearly all actives have a fitted effect of over 55% in size
#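 5-Fluorouridine DNA damage + compound/DMSO, 2,000 cells/well, 16 h, 37 °C/5% CO2. ONE-Glo, 30 min RT, luminescence. Readout = decrease in reporter signal.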
# Coupling enz – qHTS Assay for Inhibitors of Fructose-1,6-bisphosphate Aldolase from Giardia Lamblia: Coupling assay counterscreen; coupling enzyme system counterscreen, AmpLite Red fluorescence; 0.67% of 290,000 active; activity change, negative = inhibition, % at 58.2 µM, hits read low; in the data active means activity change below about -30%
#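 Compounds tested against the coupling enzymes alone at 57.5 uM final; readout was AmpLite Red fluorescence (525/598 nm) after 20 min at RT.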
# Gal4-VP16 FLuc – VP16 counterscreen qHTS for inhibitors of ROR gamma transcriptional activity | Potency, µM (titrated, usually from 53.6 µM), for the others: top-dose activity, negative = inhibition, usual class: inhibitors | AID 2546, 2010 | 3.5% of 310,000 active | Drosophila S2 Gal4-VP16 UAS-luciferase, luminescence, 20 h;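 further: Gal4-VP16 expression switched on by copper sulfate through the metallothionein promoter; potency means the concentration at half of the fitted maximal effect; nearly all actives have a fitted effect of over 50% in size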
# ELG1 FLuc counter – qHTS screen for small molecules that inhibit ELG1-dependent DNA repair: Hit Confirmation in Cell-Based Luciferin Assay | shares compounds with ELG1 DNA repair | cell-free firefly luciferase luminescence counter-screen, ViewLux | Potency, µM (highest dose often 46.1 µM), for the others: at the highest dose activity change, negative = inhibition, most hits filed as inhibitors | 3% of 350 active; further: potency means the concentration at half of the fitted maximal effect
# ELG1 Luc conf – HTS assay for small molecules that inhibit ELG1-dependent DNA repair in human embryonic kidney (HEK293T) cells expressing luciferase-tagged ELG1: Hit Confirmation; shares compounds with ELG1 DNA repair; HEK293T ELG1-luciferase levels, luminescence; cells co-treated with 5-fluorouridine; Potency, µM (top dose mostly 46.1 µM), inactives show top-dose activity change, negative = inhibition, usual class: inhibitors; 68% of 670 active; AID 624248, 2012; further: potency means the concentration at half of the fitted maximal effect; nearly all actives have a fitted effect of over 55% in size
# ELG1 MMS Luc – confirmation of human ELG1 repair inhibitors, MMS stimulated; shares compounds with ELG1 DNA repair; HEK293T luciferase-tagged ELG1 level, MMS stimulated; Potency, µM (top dose mostly 46.1 µM), for the others: top-dose activity change, negative = inhibition, actives largely listed as inhibitors; 53% of 670 active; AID 624249; further: potency means the concentration at half of the fitted maximal effect; nearly all actives have a fitted effect of over 60% in size
# ELG1 5-FU – qHTS screen for small molecules that inhibit ELG1-dependent DNA repair: Hit Confirmation with 5FU Viability; 670 tested, under 10 active; Potency, µM (series often up to 46.1 µM), for inactives: at the top dose activity change, negative = viability loss, most hits filed as cytotoxic; cell viability with 5-FU, ELG1-dependent repair; shares compounds with ELG1 DNA repair;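 further: ELG1-luc HEK293T cells cotreated with 5-fluorouridine at 10 µM final; potency means the concentration at half of the fitted maximal effect; viability measured 16 h after compound addition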
# ELG1 MMS cell – qHTS screen for small molecules that inhibit ELG1-dependent DNA repair: Hit Confirmation with MMS Viability | Potency, µM (titrated, usually from 46.1 µM), without a hit: at the top dose activity change, negative = viability loss, usual class: cytotoxic | 33% of 670 active | AID 624251, 2012 | Cell viability with MMS, ELG1-dependent DNA repair | shares compounds with ELG1 DNA repair;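 further: ELG1-luc HEK293T cells co-treated with 10 µM MMS; potency means the concentration at half of the fitted maximal effect; viability read 16 h after compound addition; nearly all actives have a fitted effect of over 60% in size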
# Cell viab unstim – qHTS screen for small molecules that inhibit ELG1-dependent DNA repair: Hit Confirmation with Unstimulated Viability Assay; Potency, µM (top dose mostly 45.9 µM), inactives show at the highest dose activity change, negative = loss of viability, actives largely listed as cytotoxic; 8% of 900 active; cell viability counter-screen, unstimulated, luminescence; shares compounds with ELG1 DNA repair; AID 624252, 2012;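 further: potency means the concentration at half of the fitted maximal effect; compound exposure lasted 16 hours before reading; nearly all actives have a fitted effect of over 55% in size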
# FLuc enzyme – qHTS screen for small molecules that inhibit ELG1-dependent DNA repair: Hit Confirmation in Biochemical Luciferin Assay. shares compounds with ELG1 DNA repair. purified firefly luciferase, luminescence counter-screen. Potency, µM (titrated, usually from 57.5 µM), for the others: top-dose activity, negative = inhibition, actives largely listed as inhibitors. 10% of 350 active; further: potency means the concentration at half of the fitted maximal effect
# Numbers without * were called inactive; ? = inconclusive; . = no result given; [ ] = dose if it differs, or a comment. This is a sample that favours compounds with a hit; in the whole collection about 8% have one here. Unless noted, the call rests on the fitted dose curve; in most records, active means well fitted curve in the direction sought with a large enough effect; inconclusive means small, poorly fitted or top-dose-only effect, or another doubt; inactive means no such curve, though single readings can be large; an effect the other way counts as inactive or inconclusive. On the % scale 0 is the no-effect control and ±100 the full control effect.
SMILES,TSHR antagonist,RORgamma inh,ELG1 DNA repair,Coupling enz,Gal4-VP16 FLuc,ELG1 Luc conf,ELG1 MMS Luc,ELG1 5-FU,ELG1 MMS cell,Cell viab unstim,others
COc1ccc(NS(=O)(=O)c2cccc(C(=O)OCC(=O)N3CCN(c4ccc(OC)cc4)CC3)c2)cc1,-26,.,4.6µM*,.,.,?,7.9µM*,-7%,7.9µM*,?,
CC(OC(=O)CCN=C1NS(=O)(=O)c2ccccc21)C(=O)N(C)C1CCCCC1 (stereo unspecified),-7,.,12%,.,.,.,.,.,.,.,
COc1cc2cc(CN(Cc3cccnc3)C(=O)Nc3ccccc3F)c(=O)[nH]c2cc1OC,-6,-1%,5.8µM*,-2,9%,10µM*,1%,?,-1%,-8%,ELG1 FLuc counter=-5%;FLuc enzyme=-14%
O=C(c1cc2cc(F)ccc2[nH]1)N1CCCC(Nc2ccc(F)cc2)C1 (stereo unspecified),0,?,1%,.,-5%,.,.,.,.,.,
CCCC(=O)Oc1ccc2[nH]c(C(=O)c3cc4ccccc4[nH]3)cc2c1,.,.,.,.,.,.,.,.,.,3%,
COc1ccccc1-c1ccc2ncnc(NCc3cnc(C)cn3)c2c1,.,?,.,2,?,.,.,.,.,.,
CCNS(=O)(=O)c1ccc(CCC(=O)N2CCCC2)cc1,3,-9%[1.91 µM],-2%,-1,0%,.,.,.,.,.,
CCOc1cccc(-c2nnc(SCC(=O)Nc3cc(C)ccc3OC)n2N)c1,24,?,0.58µM*,2,1%,?,-18%,9%,0%,-5%,ELG1 FLuc counter=1%;FLuc enzyme=-8%
O=C(NCC(=O)N1CCN(c2ccccc2O)CC1)c1ccc2c(c1)OCO2,-8,.,-11%,2,.,.,.,.,.,.,
Cc1cc(S(=O)(=O)Nc2nc(CN3CCOCC3)nc3sc4c(c23)CCCC4)ccc1F,-13,-2%,1%,-1,1%,0%,15%,-7%,-4%,-11%,ELG1 FLuc counter=77%;FLuc enzyme=-1%
Cc1ccc2cccc(Oc3ccc([N+](=O)[O-])cc3[N+](=O)[O-])c2n1,5,-37%,6%,-29,-17%,.,.,.,.,.,
CCC(=O)NNc1nc2c(Cl)cccc2s1,-6,?,-3%,0,6%,.,.,.,.,.,
Cc1ccccc1OCc1nc2ccccc2c(=O)n1/N=C/c1cn[nH]c1-c1ccccc1,-15,20%,4.6µM*,-6,-3%,7.1µM*,14µM*,?,?,?,ELG1 FLuc counter=-7%;FLuc enzyme=-18%
O=C1NC[C@H](c2ccccc2)OC(=O)[C@H](Cc2ccc(F)cc2)CC/C=C/C[C@H]1CC(=O)N(CCO)Cc1ccccc1,-9,.,2.9µM*,.,.,11µM*,13µM*,?,?,-13%,
CC(C)C(C(=O)O)N1C(=O)/C(=C/c2ccc(Br)cc2)SC1=S (stereo unspecified),.,39%,.,10,?,.,.,.,.,.,
Cc1cc(C)c(Cc2c(C)nc3c(C(=O)NCc4ccco4)cnn3c2C)c(C)c1,-23,?,7.3µM*,0,3%,?,7.1µM*,-3%,7.9µM*,?,ELG1 FLuc counter=-13%;FLuc enzyme=6%
Cc1ccc(-c2[nH]ncc2/C=N/n2c(COc3ccccc3)nc3ccccc3c2=O)cc1,-24,?,5.2µM*,-4,?,3.2µM*,20µM*,?,28µM*,16µM*,ELG1 FLuc counter=-11%;FLuc enzyme=?
Cc1ccc(NC(=S)N(Cc2cccs2)Cc2cc3cccc(C)c3[nH]c2=O)cc1,-6,-10%,?,0,0%,4.4µM*,?,?,-4%,-12%,
COc1ccccc1CN1CCC2(CCNCC2)CC1,.,-17%,.,1,-16%,.,.,.,.,.,
CC(=O)N1CCC[C@@]2(CCN(Cc3ccccc3)C2)C1,.,2%,.,4,9%,.,.,.,.,.,
Cc1ccc(S(=O)(=O)NCCc2nnc3ccc(SCC(=O)Nc4nc5ccccc5s4)nn23)cc1,-2,26%,-3%,5,3%,-2%,4%,0%,2%,0%,ELG1 FLuc counter=?;FLuc enzyme=-5%
CCc1ccccc1OCC(=O)Nc1cc(S(=O)(=O)N(CC)CC)ccc1N1CCOCC1,-22,.,2.6µM*,.,.,4.4µM*,20%,?,-3%,?,
COc1ccccc1C(=O)NC(=S)NNC(=O)c1sc2ccccc2c1Cl,-38,3%,18%,7,-10%,.,.,.,.,.,
CCNC(=S)Nc1ccc(N(c2ccccc2)C(C)C)cc1,-8,-44%,20%,2,-2%,.,.,.,.,.,
CC(=O)Nc1cccc(OCC(=O)NC(C)c2ccc3ccccc3c2)c1 (stereo unspecified),-4,10%,-12%,-1,-17%,.,.,.,.,.,
O=C(Cc1ccccc1)NNC(=S)Nc1ccccc1,-6,?,-1%,1,-17%,.,.,.,.,.,
O=C(CCNS(=O)(=O)c1cccc(C(F)(F)F)c1)NCc1ccco1,8,.,-2%,.,.,.,.,.,.,.,
